Vif-APOBEC3G blk – inhibitors of Vif-APOBEC3G interaction; HeLa A3G-eYFP + Vif (tagged APOBEC3G with the HIV-1 protein that degrades it), YFP fluorescence, overnight; Q9HC16; Potency, µM (highest dose often 46.1 µM), for the others: at the highest dose activity, negative = active, actives largely listed as inhibitors; 410,000 compounds, 0.076% hits; AID 602310; note: potency is the fitted concentration of half-maximal effect; % is set by controls: 0 for no effect and ±100 for the full control effect; nearly all actives have a fitted effect of over 60% in size
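HeLa cells stably expressing Vif and C-terminally eYFP-tagged A3G, seeded overnight at 37 deg C, then exposed to compound by pintool overnight at 37 deg C. Rise in yellow fluorescence (Ex 488/Em 500-530, Acumen) marks blocked Vif-driven A3G degradation.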
ALOX12 inh – blocks human arachidonate 12S-lipoxygenase; P18054; purified 12hLO, xylenol orange hydroperoxide absorbance; Potency, µM (series often up to 108 µM), without a hit: at the highest dose activity change, negative = inhibition, actives largely listed as inhibitors; 580,000 compounds, 1.1% hits; AID 1671190; note: potency is the fitted concentration of half-maximal effect; % is set by controls: 0 for no effect and ±100 for the full control effect
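Purified human 12hLO (150 nM final) in 25 mM Hepes, 0.01% Triton X-100, pH 7.0 was preincubated 15 min at room temperature with compound. Then 40 uM arachidonic acid was added, 30 min. Hydroperoxide was read by Fe-XO absorbance ratio 573/405 nm.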
TRPML1 agonist – human mucolipin-1 channel agonism; 410,000 compounds, 0.12% hits; Q9GZU1; activation, % (test concentration not listed); AID 624414; TRPML1-expressing cells, Ca2+ dye fluorescence, FDSS; in the data active = activation above about 50%; inconclusive = mostly about 30% to 49%; note: 0% is about no effect
Target sequence (Q9GZU1 whole entry, looked up): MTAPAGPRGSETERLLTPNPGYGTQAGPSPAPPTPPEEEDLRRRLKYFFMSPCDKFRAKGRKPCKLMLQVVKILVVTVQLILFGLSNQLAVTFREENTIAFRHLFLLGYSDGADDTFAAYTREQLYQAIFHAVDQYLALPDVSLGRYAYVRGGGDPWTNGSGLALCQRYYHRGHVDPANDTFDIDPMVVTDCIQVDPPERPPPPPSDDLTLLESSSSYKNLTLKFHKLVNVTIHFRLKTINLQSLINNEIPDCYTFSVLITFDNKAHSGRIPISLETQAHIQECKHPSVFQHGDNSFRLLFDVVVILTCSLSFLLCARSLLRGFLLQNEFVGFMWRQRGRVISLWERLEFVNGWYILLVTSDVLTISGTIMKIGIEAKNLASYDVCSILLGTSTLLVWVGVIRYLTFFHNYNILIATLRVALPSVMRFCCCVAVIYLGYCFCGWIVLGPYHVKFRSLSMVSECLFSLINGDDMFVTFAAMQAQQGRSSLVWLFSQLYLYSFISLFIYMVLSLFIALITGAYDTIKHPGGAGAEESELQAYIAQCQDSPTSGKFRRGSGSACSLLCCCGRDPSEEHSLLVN
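Tet-induced TRPML1-DL cells, 1,500 per well, cultured overnight, were loaded with a no-wash Ca2+ dye for 45–90 min. Calcium fluorescence was recorded on the FDSS for 110 s after compound addition, before the EC80 agonist (4 uM 54-4) was added.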
Vif-A3F inh – blocks the Vif interaction with APOBEC3F. HeLa A3F-eYFP + Vif (tagged APOBEC3F with the HIV-1 protein that degrades it), YFP fluorescence increase. AID 602313. 390,000 compounds, 0.2% hits. Potency, µM (top dose mostly 46.1 µM), for inactives: at the highest dose activity, negative = active; note: potency is the fitted concentration of half-maximal effect; % of control where 0% means no effect; nearly all actives have a fitted effect of over 65% in size
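HeLa cells stably expressing Vif plus C-terminally eYFP-tagged A3F were seeded, incubated overnight at 37 deg C, dosed with compound, incubated overnight again at 37 deg C. Yellow fluorescence (Ex 488/Em 500-530) reported blocked Vif-mediated A3F-eYFP degradation.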
Glioma ERSR ind – ER stress response induction in glioma; U87-MG GRP78 promoter luciferase reporter, 16 h; Potency, µM, for inactives: at the highest dose activation, actives largely listed as activators; 420,000 compounds, 0.02% hits; AID 602332; note: potency is the fitted concentration of half-maximal effect; series mostly up to about 76 µM; % of control where 0% means no effect; nearly all actives have a fitted effect of over 35% in size
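ERSR induction read as luciferase luminescence (Bright-Glo, 10 min at room temperature) in stably transfected human U87-MG glioma cells exposed to compounds for 16 h, using GRP78 as sensor.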
TRPML1 inh – human mucolipin-1 channel inhibition | TRPML1-inducible cells, Ca2+ dye fluorescence, FDSS; hits give low values; inhibition of EC80 agonist-evoked calcium signal | Q9GZU1 | 390,000 compounds, 0.02% hits | AID 624415 | activity change, negative = inhibition, % (test concentration not listed); in the data active = activity change below about -50%; inconclusive = between about -30% and that limit;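 note: stimulus is agonist 54-4 at its EC80 concentration; % is set by controls: 0 for no effect and ±100 for the full control effect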
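TRPML1-DL cells, Tet-induced overnight (~16 h, 37 °C) at 1,500 cells/well, were loaded with Ca8 no-wash dye plus quencher for 45-90 min at room temperature. Compounds were pinned during FDSS kinetic reading; agonist 54-4 at EC80 (4 uM final) then added.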
* = called active by the depositor; ? = inconclusive; . = no result given; ! = not confirmed by another sample. Compounds with a hit are over-represented: about 1.3% of the library has one in this group of screens. Unless noted, calls come from the whole dose curve; as a rule, active = well fitted curve in the direction sought with a large enough effect; inconclusive = small, poorly fitted or top-dose-only effect, or another doubt; inactive = no such curve, though single readings can be large; an effect the other way counts as inactive or inconclusive.

SMILES	Vif-APOBEC3G blk	ALOX12 inh	TRPML1 agonist	Vif-A3F inh	Glioma ERSR ind	TRPML1 inh
CCc1ccc(NC(=O)C2(c3ccccc3)CC2(Cl)Cl)cc1 (stereo not drawn)	-1%	0%	54*	-4%	0%	-12
CCOC(=O)c1c(C)c(C(=O)NCc2cccs2)c(C)n1C	-4%	-17%	0	-1%	-3%	-57*
O=C(NC(=S)Nc1ccc(N2CCOCC2)cc1)c1ccccc1	0%	?	2	2%	0%	14
CCOC(=O)c1ccccc1NC(=O)Cn1c(=O)c2c(OCC)c(CC)cnc2n(C)c1=O	.	4%	.	.	.	.
O=C(Nc1ccc([N+](=O)[O-])cc1)C(Cc1ccccc1)N1C(=O)c2cccc3cccc(c23)C1=O (stereo not drawn)	10µM*	-26%	0	?	?	-11
CCCN1CCN(C(=O)c2c(C)oc3c2CN(Cc2ccc(C)cc2)CC3)CC1	.	13µM*	.	.	.	.
COc1ccc(C(=O)Oc2cc(/C=N/NC(N)=S)ccc2OC)cc1	2%	32µM*	0	1%	-5%	8
CCCOC(=O)C(C)Oc1ccc2c(=O)c(Oc3ccc(CC)cc3)coc2c1 (stereo not drawn)	.	8%	.	.	.	.
COc1ccc(NC(=S)NNC(=O)COc2ccc(Cl)cc2Cl)cc1	-10%	?	1	3%	-4%	29
O=C(NCC1CCOCC1)c1cc(COc2ccc(F)cc2F)on1	0%	2%	-1	3%	-1%	-8
NC(=O)N/N=C/c1sc(N2CCCCC2)nc1-c1cccs1	?	-9%	0	3%	2%	11
Cc1ccc(-n2nc3ccc(NC(=S)NC(=O)/C=C/c4ccco4)cc3n2)cc1	-1%	?	0	-2%	-2%	15
CCc1cnc(C)nc1N1CCOC(c2ccc(Cl)cc2)C1 (stereo not drawn)	.	37%	.	.	.	.
CN1CCc2cccc3c2[C@H]1Cc1ccc(O)c(O)c1-3	0%	1.4µM*!	5	4%	-10%	13
CN(C)C1(CNC(=O)COc2ccc3ccc(=O)oc3c2)CCCCC1	.	11%	.	.	.	.
COc1nccnc1NS(=O)(=O)c1ccc(NC(=S)NC(=O)/C=C/c2ccc(F)cc2)cc1	-11%	13µM*	0	-4%	-3%	-8
Cc1ccc(C(=O)N2CCC3(CC2)NC(=O)N(c2cccc(Cl)c2)N3)c(C)c1	.	1.4µM*	.	.	.	.
Cn1c(SCC(=O)c2cc3cc(Cl)ccc3o2)nnc1-c1cccnc1	.	28µM*	.	.	.	.
Oc1ccc(/C=N/N(Cc2ccccc2)c2ccccc2)c(O)c1O	-1%	40µM*	1	-15%	-3%	20
NC(=O)NC(=O)COC(=O)c1cc(-c2ccco2)nc2ccccc12	.	14µM*	.	.	.	.
CCOC(=O)CNC(=O)C(F)(F)C(F)(F)C(F)(F)C(F)(F)C(=O)NCC(=O)OCC	.	29%	.	.	.	.
Cc1cc(Cl)ccc1OC(C)C(=O)Nc1ccc(C(=O)Nc2ccccc2C(=O)O)cc1 (stereo not drawn)	-12%	50µM*	0	13%	1%	5
CCC(NC(=S)NCc1ccc(F)cc1)c1ccc(C)cc1 (stereo not drawn)	1%	?	0	-12%	-8%	-7
O=C(NS(=O)(=O)Nc1ccccc1)C1=C(N2CCCC2)COC1=O	-8%	16µM*	0	-1%	-4%	-9
CC1(C)OC(=O)C(=Cc2ccc(-c3ccc(Cl)c(C(=O)O)c3)o2)C(=O)O1	-1%	-23%	-1	1%	-5%	-3
COc1cc(NS(=O)(=O)c2ccc(NC(=O)c3ccc(C(C)=O)cc3)cc2)nc(OC)n1	.	-24%	2	.	.	2
Cc1ccc(/C=C2\CC(C)CC3=C2NC(=S)NC3c2ccc(C)cc2)cc1 (stereo not drawn)	0%	?	1	-21%	-5%	30
O=C(O)c1cc2c(s1)-c1ccccc1CC2	-7%	-3%	0	-11%	-2%	11
Cn1nnc(NC(=S)NC(=O)c2ccco2)n1	-18%	?	0	-16%	0%	21
O=C(C1CCCN(Cc2ccc(Cl)cc2)C1)N1CCCCC1 (stereo not drawn)	1%	0.63µM*	1	0%	-4%	2

Screening data as filed in PubChem BioAssay.
